# Data reported in article PMC7862700, “An all-to-all approach to the identification of sequence-specific readers for epigenetic DNA modifications on cytosine”.
# How the values were obtained:
# Assay in all cases: DAPPL (digital affinity profiling via proximity ligation, sequencing); 10 mM Tris-HCl pH 7.5, 50 mM NaCl, 1 mM DTT, 4% glycerol, room temperature, 30 min; GST-TFs on glutathione beads, 16-mer random dsDNA library, 0.1% formaldehyde crosslink after washing; high values mean tight binding
# [1] = biological target: T1, FEV (Homo sapiens, UniProt Q99581 1-238); conditions: protein: recombinant; tags: N-terminal GST; dsDNA, one strand shown
# T1 sequence: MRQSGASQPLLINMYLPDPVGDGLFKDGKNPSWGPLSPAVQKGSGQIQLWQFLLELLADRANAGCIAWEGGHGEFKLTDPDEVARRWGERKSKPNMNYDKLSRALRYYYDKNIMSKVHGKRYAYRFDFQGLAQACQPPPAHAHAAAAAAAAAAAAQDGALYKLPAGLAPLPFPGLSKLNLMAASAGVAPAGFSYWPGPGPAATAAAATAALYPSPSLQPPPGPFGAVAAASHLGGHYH
# Outline: (§1)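 Pools of DNA-barcoded human transcription factors, expressed in yeast as GST fusions on glutathione beads and combined with a tag-only sample, were incubated with 200 nmole of a 16-mer random double-stranded DNA library. Incubation took 30 min at room temperature in Tris/NaCl/DTT/glycerol buffer and was followed by washing, 0.1% formaldehyde crosslinking, proximity ligation (BsaI/T4 ligase, 1 h, 37 °C), PCR amplification and sequencing on an Illumina NextSeq500. Binding signal is the ratio of a hexamer's read frequency for a factor to its frequency for the tag-only sample.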
# [2] = biological target: ETV5 (Homo sapiens, UniProt P41161 1-510); conditions: protein: recombinant; tags: N-terminal GST; dsDNA, one strand shown
# Chain of ETV5 (P41161 whole entry): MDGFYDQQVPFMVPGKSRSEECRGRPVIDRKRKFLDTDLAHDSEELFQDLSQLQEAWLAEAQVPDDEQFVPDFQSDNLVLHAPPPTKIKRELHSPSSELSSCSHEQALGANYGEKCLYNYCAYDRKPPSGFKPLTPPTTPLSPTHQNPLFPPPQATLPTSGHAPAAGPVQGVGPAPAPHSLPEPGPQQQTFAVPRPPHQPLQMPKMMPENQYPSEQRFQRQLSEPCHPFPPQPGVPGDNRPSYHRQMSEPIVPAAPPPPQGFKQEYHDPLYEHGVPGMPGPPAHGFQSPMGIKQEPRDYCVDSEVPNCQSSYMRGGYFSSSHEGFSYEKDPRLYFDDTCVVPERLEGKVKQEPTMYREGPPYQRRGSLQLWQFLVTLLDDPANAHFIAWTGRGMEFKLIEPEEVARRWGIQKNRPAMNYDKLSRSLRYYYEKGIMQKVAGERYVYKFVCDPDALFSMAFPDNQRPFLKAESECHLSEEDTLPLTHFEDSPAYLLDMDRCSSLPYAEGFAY
# Outline: as §1
# [3] = biological target: HSF1 (Homo sapiens, UniProt Q00613 1-529); conditions: protein: recombinant; tags: N-terminal GST; chain copies: 3; dsDNA, one strand shown
# Chain of HSF1 (Q00613 whole entry): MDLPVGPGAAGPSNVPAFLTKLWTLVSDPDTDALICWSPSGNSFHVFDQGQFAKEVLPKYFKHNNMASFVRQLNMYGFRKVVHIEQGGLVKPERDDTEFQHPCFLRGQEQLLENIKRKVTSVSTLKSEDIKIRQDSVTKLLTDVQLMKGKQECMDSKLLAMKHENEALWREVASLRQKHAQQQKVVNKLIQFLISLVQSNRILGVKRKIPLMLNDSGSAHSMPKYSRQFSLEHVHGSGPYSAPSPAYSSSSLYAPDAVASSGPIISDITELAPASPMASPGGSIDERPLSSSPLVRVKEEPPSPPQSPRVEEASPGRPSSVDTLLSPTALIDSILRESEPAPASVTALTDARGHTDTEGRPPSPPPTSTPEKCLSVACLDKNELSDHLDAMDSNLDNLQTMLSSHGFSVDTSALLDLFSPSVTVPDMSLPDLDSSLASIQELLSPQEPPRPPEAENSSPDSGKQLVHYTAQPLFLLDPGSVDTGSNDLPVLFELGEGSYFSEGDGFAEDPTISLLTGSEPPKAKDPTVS
# Outline: as §1
# [4] = biological target: T2, SPIC (Homo sapiens, UniProt Q8N5J4 1-248); conditions: protein: recombinant; tags: N-terminal GST; dsDNA, one strand shown
# T2 sequence: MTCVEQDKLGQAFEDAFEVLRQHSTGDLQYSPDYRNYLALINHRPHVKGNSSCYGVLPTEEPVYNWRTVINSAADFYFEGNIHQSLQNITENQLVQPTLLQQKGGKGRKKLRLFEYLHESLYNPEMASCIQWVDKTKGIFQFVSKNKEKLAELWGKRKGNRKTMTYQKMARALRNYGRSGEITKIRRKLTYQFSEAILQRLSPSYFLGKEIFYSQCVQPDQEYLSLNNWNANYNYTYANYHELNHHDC
# Outline: as §1
# [5] = biological target: ELF4 (Homo sapiens, UniProt Q99607 1-663); conditions: protein: recombinant; tags: N-terminal GST; dsDNA, one strand shown
# Chain of ELF4 (Q99607 whole entry): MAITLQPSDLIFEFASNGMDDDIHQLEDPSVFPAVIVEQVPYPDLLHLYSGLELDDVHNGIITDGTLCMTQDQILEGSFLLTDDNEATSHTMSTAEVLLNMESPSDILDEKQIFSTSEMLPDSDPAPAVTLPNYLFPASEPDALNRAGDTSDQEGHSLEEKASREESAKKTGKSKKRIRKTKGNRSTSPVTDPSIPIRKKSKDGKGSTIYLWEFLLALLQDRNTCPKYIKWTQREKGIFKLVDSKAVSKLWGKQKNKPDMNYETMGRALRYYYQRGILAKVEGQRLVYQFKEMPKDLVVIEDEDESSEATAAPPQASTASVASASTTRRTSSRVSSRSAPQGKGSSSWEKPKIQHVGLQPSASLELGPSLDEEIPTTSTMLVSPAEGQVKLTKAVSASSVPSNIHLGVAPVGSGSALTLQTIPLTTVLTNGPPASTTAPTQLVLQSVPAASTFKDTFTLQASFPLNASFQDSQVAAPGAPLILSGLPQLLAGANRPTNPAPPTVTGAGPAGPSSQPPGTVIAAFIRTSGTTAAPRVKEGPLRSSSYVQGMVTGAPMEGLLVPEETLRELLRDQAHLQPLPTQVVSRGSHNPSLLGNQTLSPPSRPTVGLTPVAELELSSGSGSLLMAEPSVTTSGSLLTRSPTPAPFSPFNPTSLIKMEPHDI
# Outline: as §1
# [6] = biological target: T3, ELK4 (Homo sapiens, UniProt P28324-2 1-405); conditions: protein: recombinant; tags: N-terminal GST; dsDNA, one strand shown
# T3 sequence: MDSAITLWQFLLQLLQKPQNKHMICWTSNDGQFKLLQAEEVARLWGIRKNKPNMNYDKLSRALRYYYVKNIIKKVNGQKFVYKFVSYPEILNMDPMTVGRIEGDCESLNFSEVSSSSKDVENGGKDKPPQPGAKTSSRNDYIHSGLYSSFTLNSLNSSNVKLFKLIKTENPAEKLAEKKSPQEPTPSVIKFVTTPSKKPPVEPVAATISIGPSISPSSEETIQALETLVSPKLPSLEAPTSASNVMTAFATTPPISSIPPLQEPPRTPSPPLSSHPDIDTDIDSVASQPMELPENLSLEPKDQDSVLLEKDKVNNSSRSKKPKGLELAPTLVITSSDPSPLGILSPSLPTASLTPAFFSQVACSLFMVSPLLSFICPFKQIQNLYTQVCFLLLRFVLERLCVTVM
# Outline: as §1
# [7] = biological target: T4, ETV2 (Homo sapiens, UniProt O00321 1-342); conditions: protein: recombinant; tags: N-terminal GST; dsDNA, one strand shown
# T4 sequence: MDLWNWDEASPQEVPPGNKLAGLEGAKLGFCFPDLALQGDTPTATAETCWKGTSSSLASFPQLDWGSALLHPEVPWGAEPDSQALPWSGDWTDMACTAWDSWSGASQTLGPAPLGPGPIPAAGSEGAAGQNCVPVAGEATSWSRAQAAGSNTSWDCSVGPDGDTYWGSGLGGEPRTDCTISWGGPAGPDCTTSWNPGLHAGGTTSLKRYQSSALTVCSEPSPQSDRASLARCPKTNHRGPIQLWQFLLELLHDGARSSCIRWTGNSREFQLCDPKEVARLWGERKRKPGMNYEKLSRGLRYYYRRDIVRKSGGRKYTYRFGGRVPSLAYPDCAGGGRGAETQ
# Outline: as §1
# [8] = biological target: T5, ELF3 (Homo sapiens, UniProt P78545 1-371); conditions: protein: recombinant; tags: N-terminal GST; dsDNA, one strand shown
# T5 sequence: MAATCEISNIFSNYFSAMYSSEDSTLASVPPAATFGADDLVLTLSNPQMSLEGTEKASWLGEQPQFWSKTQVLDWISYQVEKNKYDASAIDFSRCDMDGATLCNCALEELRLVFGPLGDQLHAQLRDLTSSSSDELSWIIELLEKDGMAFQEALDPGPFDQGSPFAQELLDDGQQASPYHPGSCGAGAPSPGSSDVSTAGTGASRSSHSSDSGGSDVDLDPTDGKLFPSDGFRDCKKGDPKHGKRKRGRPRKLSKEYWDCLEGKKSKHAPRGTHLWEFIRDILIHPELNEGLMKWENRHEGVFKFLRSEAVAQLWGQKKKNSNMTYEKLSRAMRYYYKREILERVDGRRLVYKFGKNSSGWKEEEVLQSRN
# Outline: as §1
# [9] = biological target: CRX (Homo sapiens, UniProt O43186 1-299); conditions: protein: recombinant; tags: N-terminal GST; dsDNA, one strand shown
# Chain of CRX (O43186 whole entry): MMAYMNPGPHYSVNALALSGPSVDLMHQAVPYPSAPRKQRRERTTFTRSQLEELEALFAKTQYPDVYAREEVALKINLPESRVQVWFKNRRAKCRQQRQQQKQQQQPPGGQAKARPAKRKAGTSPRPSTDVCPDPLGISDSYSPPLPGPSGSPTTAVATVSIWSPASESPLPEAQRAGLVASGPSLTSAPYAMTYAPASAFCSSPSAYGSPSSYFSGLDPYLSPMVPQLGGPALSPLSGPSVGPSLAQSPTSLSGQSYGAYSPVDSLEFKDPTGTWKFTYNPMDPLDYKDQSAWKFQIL
# Outline: as §1
# [10] = biological target: ETV1 (Homo sapiens, UniProt P50549 1-477); conditions: protein: recombinant; tags: N-terminal GST; dsDNA, one strand shown
# Chain of ETV1 (P50549 whole entry): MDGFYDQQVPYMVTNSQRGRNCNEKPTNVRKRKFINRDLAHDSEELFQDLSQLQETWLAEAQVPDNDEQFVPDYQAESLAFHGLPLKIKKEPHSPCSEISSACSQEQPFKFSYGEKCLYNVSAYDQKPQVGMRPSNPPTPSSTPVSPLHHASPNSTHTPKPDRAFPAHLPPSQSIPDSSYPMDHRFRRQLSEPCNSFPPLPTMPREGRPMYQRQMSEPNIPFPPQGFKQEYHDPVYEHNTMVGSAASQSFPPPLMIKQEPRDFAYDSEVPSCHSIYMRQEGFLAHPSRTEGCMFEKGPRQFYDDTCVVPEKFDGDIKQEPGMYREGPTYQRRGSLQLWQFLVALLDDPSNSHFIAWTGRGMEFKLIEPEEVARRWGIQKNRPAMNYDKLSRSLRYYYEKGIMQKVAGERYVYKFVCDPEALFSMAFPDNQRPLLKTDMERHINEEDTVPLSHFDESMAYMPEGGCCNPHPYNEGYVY
# Outline: as §1
Sequence,binding signal [1],binding signal [2],binding signal [3],binding signal [4],binding signal [5],binding signal [6],binding signal [7],binding signal [8],binding signal [9],binding signal [10]
TTCTGG,"1.19 fold enrichment (6-mer frequency, TF over GST control)","1.16 fold enrichment (6-mer frequency, TF over GST control)","4.45 fold enrichment (6-mer frequency, TF over GST control)","1.36 fold enrichment (6-mer frequency, TF over GST control)","1.29 fold enrichment (6-mer frequency, TF over GST control)","1.35 fold enrichment (6-mer frequency, TF over GST control)","1.42 fold enrichment (6-mer frequency, TF over GST control)","1.21 fold enrichment (6-mer frequency, TF over GST control)","1.76 fold enrichment (6-mer frequency, TF over GST control)","1.21 fold enrichment (6-mer frequency, TF over GST control)"
AGCAAT,"1.08 fold enrichment (6-mer frequency, TF over GST control)","1.14 fold enrichment (6-mer frequency, TF over GST control)","1.1 fold enrichment (6-mer frequency, TF over GST control)","1.05 fold enrichment (6-mer frequency, TF over GST control)","1.2 fold enrichment (6-mer frequency, TF over GST control)","1.14 fold enrichment (6-mer frequency, TF over GST control)","1.14 fold enrichment (6-mer frequency, TF over GST control)","1.13 fold enrichment (6-mer frequency, TF over GST control)","1.06 fold enrichment (6-mer frequency, TF over GST control)","1.09 fold enrichment (6-mer frequency, TF over GST control)"
TCCCCC,"1.44 fold enrichment (6-mer frequency, TF over GST control)","1.48 fold enrichment (6-mer frequency, TF over GST control)","1.41 fold enrichment (6-mer frequency, TF over GST control)","1.44 fold enrichment (6-mer frequency, TF over GST control)","1.53 fold enrichment (6-mer frequency, TF over GST control)","1.57 fold enrichment (6-mer frequency, TF over GST control)","1.53 fold enrichment (6-mer frequency, TF over GST control)","1.42 fold enrichment (6-mer frequency, TF over GST control)","1.45 fold enrichment (6-mer frequency, TF over GST control)","1.46 fold enrichment (6-mer frequency, TF over GST control)"
ACTACG,"1.34 fold enrichment (6-mer frequency, TF over GST control)","1.27 fold enrichment (6-mer frequency, TF over GST control)","1.09 fold enrichment (6-mer frequency, TF over GST control)","1.12 fold enrichment (6-mer frequency, TF over GST control)","1.26 fold enrichment (6-mer frequency, TF over GST control)","1.32 fold enrichment (6-mer frequency, TF over GST control)","1.33 fold enrichment (6-mer frequency, TF over GST control)","1.28 fold enrichment (6-mer frequency, TF over GST control)","1.08 fold enrichment (6-mer frequency, TF over GST control)","1.25 fold enrichment (6-mer frequency, TF over GST control)"
TTAAAG,"1.17 fold enrichment (6-mer frequency, TF over GST control)","1.15 fold enrichment (6-mer frequency, TF over GST control)","1.85 fold enrichment (6-mer frequency, TF over GST control)","1.17 fold enrichment (6-mer frequency, TF over GST control)","1.15 fold enrichment (6-mer frequency, TF over GST control)","1.18 fold enrichment (6-mer frequency, TF over GST control)","1.12 fold enrichment (6-mer frequency, TF over GST control)","1.26 fold enrichment (6-mer frequency, TF over GST control)","2.66 fold enrichment (6-mer frequency, TF over GST control)","1.15 fold enrichment (6-mer frequency, TF over GST control)"
AAATAC,"1.41 fold enrichment (6-mer frequency, TF over GST control)","1.43 fold enrichment (6-mer frequency, TF over GST control)","1.36 fold enrichment (6-mer frequency, TF over GST control)","1.3 fold enrichment (6-mer frequency, TF over GST control)","1.36 fold enrichment (6-mer frequency, TF over GST control)","1.18 fold enrichment (6-mer frequency, TF over GST control)","1.51 fold enrichment (6-mer frequency, TF over GST control)","1.37 fold enrichment (6-mer frequency, TF over GST control)","1.46 fold enrichment (6-mer frequency, TF over GST control)","1.39 fold enrichment (6-mer frequency, TF over GST control)"
CCCAAT,"1.27 fold enrichment (6-mer frequency, TF over GST control)","1.34 fold enrichment (6-mer frequency, TF over GST control)","1.1 fold enrichment (6-mer frequency, TF over GST control)","1.27 fold enrichment (6-mer frequency, TF over GST control)","1.32 fold enrichment (6-mer frequency, TF over GST control)","1.24 fold enrichment (6-mer frequency, TF over GST control)","1.3 fold enrichment (6-mer frequency, TF over GST control)","1.32 fold enrichment (6-mer frequency, TF over GST control)","1.19 fold enrichment (6-mer frequency, TF over GST control)","1.19 fold enrichment (6-mer frequency, TF over GST control)"
TCTTCT,"1.16 fold enrichment (6-mer frequency, TF over GST control)","1.14 fold enrichment (6-mer frequency, TF over GST control)","2.17 fold enrichment (6-mer frequency, TF over GST control)","1.31 fold enrichment (6-mer frequency, TF over GST control)","1.16 fold enrichment (6-mer frequency, TF over GST control)","1.26 fold enrichment (6-mer frequency, TF over GST control)","1.22 fold enrichment (6-mer frequency, TF over GST control)","1.31 fold enrichment (6-mer frequency, TF over GST control)","1.59 fold enrichment (6-mer frequency, TF over GST control)","1.25 fold enrichment (6-mer frequency, TF over GST control)"
